Inconclusive results are not listed. Calls of active or inactive are those of the source. Rule for the calls: active = hit-call score of the fitted dose curve at least 0.9, where 1 is the maximum; inconclusive = response in the unintended direction; inactive = score below 0.9.

Five compounds from PubChem BioAssay (EPA / NIEHS) can be followed below.

In test [1] the target is rat Neonicotinoid receptor (NNR), Chrna7 (gene 25302) (UniProt Q05941). In words: NVS_LGIC_rNNR_BungSens: NovaScreen (NVS) Ligand-Gated Ion Channel Assay for rat Neonicotinoid receptor (NNR) (AID 2283315). The method in brief: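 Rat cortical membrane preparation incubated 2.5 h with tritiated or iodinated radioligand and test chemical. Bound radioactivity was filtered and counted by scintillation, and displacement was analysed against DMSO.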
Chain of rat Neonicotinoid receptor (NNR), Chrna7 (gene 25302) (Q05941 whole entry, looked up): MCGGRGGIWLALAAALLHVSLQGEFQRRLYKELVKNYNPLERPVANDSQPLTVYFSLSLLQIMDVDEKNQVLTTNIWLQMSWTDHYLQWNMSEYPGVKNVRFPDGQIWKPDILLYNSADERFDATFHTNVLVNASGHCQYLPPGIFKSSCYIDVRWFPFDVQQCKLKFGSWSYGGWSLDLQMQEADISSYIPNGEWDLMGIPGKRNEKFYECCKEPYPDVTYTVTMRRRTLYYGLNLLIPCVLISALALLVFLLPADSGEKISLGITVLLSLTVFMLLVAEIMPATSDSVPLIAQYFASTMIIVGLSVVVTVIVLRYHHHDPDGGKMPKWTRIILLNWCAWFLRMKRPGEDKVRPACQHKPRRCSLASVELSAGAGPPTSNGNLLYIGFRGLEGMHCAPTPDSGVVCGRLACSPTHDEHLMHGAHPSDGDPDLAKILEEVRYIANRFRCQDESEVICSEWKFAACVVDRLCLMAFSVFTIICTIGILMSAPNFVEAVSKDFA

Test [2] concerns the target rat Opioid Receptor, Non-selective Sodium (Na+) Binding, Oprm1 (gene 25601) (UniProt P33535). In words: NVS_GPCR_rOpiate_NonSelectiveNa: NovaScreen (NVS) G Protein-Coupled Receptor Assay for rat Opioid Receptor, Non-selective Sodium (Na+) Binding (AID 2283311). Put shortly:
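Filtration radioligand binding on rat forebrain membrane preparations, read 1.5 h after dosing. Single-concentration 25 µM primary screen in duplicate, followed by singleton concentration series to 50 µM max for actives; DMSO baseline.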

In test [3] the target is rat Vasopressin 1 Receptor (V1), Avpr1a (gene 25107) (UniProt P30560). Put plainly: NVS_GPCR_rV1: NovaScreen (NVS) G Protein-Coupled Receptor Assay for rat Vasopressin 1 Receptor (V1) (AID 2283316). The protocol:
NVS_GPCR_rV1 is a biochemical, single-readout assay that uses extracted gene-proteins from Rat liver membranes in a tissue-based cell-free assay. Measurements were taken 1.5 hours after chemical dosing in a 48-well plate.NVS_GPCR_rV1 is one of one assay component(s) measured or calculated from the NVS_GPCR_rV1 assay. It is designed to make measurements of radioligand binding, a form of binding reporter, as detected with scintillation counting signals by Filter-based radiodetection technology.Data from the assay component NVS_GPCR_rV1 was analyzed into 1 assay endpoint. This assay endpoint, NVS_GPCR_rV1, was analyzed in the positive analysis fitting direction relative to DMSO as the negative control and baseline of activity. […] Furthermore, this assay endpoint can be referred to as a primary readout, because the performed assay has only produced 1 assay endpoint. […]
Binding assays used specific radioligands (tritiated, iodinated) with non-radioactive competitive displacement ligands in agonist or antagonist protocols (as indicated) and various reference compounds and inhibitors to titrate specific binding to receptors and transporters. Most enzyme assays (CYPs, kinases, phosphatases, proteases, HDACs) used recombinant protein and specific substrates (fluorescence mostly, some colorimetric and radioactive) and inhibitors, followed by a biochemical separation of substrate and product. […]

The target in test [4] is rat Adrenergic Receptor, Beta (Adrb), Non-selective Binding, Adrb1 (gene 24925) (UniProt P18090). Put plainly: NVS_GPCR_rAdrb_NonSelective: NovaScreen (NVS) G Protein-Coupled Receptor Assay for rat Adrenergic Receptor, Beta (Adrb), Non-selective Binding (AID 2283298). The method in brief:
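Rat cortical membranes incubated 1 h with beta-adrenergic radioligand and test chemical; bound ligand measured by filtration and scintillation counting. Screen at 25 uM duplicate, then concentration series with 50 uM maximum; loss of signal versus DMSO.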

Test [5] concerns the target rat Adrenergic, Alpha 1A Receptor (Adra1A), Adra1a (gene 29412) (UniProt P43140). In words: NVS_GPCR_rAdra1A: NovaScreen (NVS) G Protein-Coupled Receptor Assay for rat Adrenergic, Alpha 1A Receptor (Adra1A) (AID 2283296). The method in brief: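 Filter radiodetection after 1 h competitive binding on CEC-pretreated rat cortical membranes. Duplicate single-point screening at 25 uM; active chemicals retested across concentration series.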

Test [6] deals with rat Adrenergic, Alpha 1B Receptor (Adra1B), gene 24173. Put plainly: NVS_GPCR_rAdra1B: NovaScreen (NVS) G Protein-Coupled Receptor Assay for rat Adrenergic, Alpha 1B Receptor (Adra1B) (AID 2283297). The protocol:
NVS_GPCR_rAdra1B is a biochemical, single-readout assay that uses extracted gene-proteins from Rat liver membranes in a tissue-based cell-free assay. Measurements were taken 1 hour after chemical dosing in a 48-well plate.NVS_GPCR_rAdra1B is one of one assay component(s) measured or calculated from the NVS_GPCR_rAdra1B assay. It is designed to make measurements of radioligand binding, a form of binding reporter, as detected with scintillation counting signals by Filter-based radiodetection technology.Data from the assay component NVS_GPCR_rAdra1B was analyzed into 1 assay endpoint. This assay endpoint, NVS_GPCR_rAdra1B, was analyzed in the positive analysis fitting direction relative to DMSO as the negative control and baseline of activity. Using a type of binding reporter, loss-of-signal activity can be used to understand changes in the binding as they relate to the gene Adra1b. Furthermore, this assay endpoint can be referred to as a primary readout, because the performed assay has only produced 1 assay endpoint. To generalize the intended target to other relatable targets, this assay endpoint is annotated to the gpcr intended target family, where the subfamily is rhodopsin-like receptor. […]

Test [7] has as its target rat Histamine Receptor (H3), Hrh3 (gene 85268) (UniProt Q9QYN8). Put plainly: NVS_GPCR_rH3: NovaScreen (NVS) G Protein-Coupled Receptor Assay for rat Histamine Receptor (H3) (AID 2283303). Put shortly: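 Filter-binding radioligand competition on rat forebrain membranes, 1 h incubation; compounds screened at 25 µM in duplicate and followed in concentration series to 50 µM, loss of bound signal vs DMSO.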

Test [8] deals with Adra2b (gene 24174) (UniProt P19328). In words: NVS_GPCR_rmAdra2B: NovaScreen (NVS) G Protein-Coupled Receptor Assay for hybird cells Adrenergic, Alpha 2B Receptor (Adra2B) (AID 2283306). The method in brief:
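Compounds screened first at 25 uM in duplicate, with actives followed up in concentration-response; specific radioligand displacement from hybrid neuroglioma/blastoma cell membrane preparations measured by filter scintillation counting after 1 h, normalized to DMSO.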

The target in test [9] is rat Glutamate Metabotropic Receptor 5 (MGluR5), Grm5 (gene 24418) (UniProt P31424). Put plainly: NVS_GPCR_rmMGluR5: NovaScreen (NVS) G Protein-Coupled Receptor Assay for rat Glutamate Metabotropic Receptor 5 (MGluR5) (AID 2283307). The method in brief: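 Compounds first screened in duplicate at 25 uM, then in concentration series up to 50 uM if over threshold. Radioligand displacement on rat whole-brain membranes, filtration and scintillation counting after 1.5 h; binding loss relative to DMSO.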
Chain of rat Glutamate Metabotropic Receptor 5 (MGluR5), Grm5 (gene 24418) (P31424 whole entry, looked up): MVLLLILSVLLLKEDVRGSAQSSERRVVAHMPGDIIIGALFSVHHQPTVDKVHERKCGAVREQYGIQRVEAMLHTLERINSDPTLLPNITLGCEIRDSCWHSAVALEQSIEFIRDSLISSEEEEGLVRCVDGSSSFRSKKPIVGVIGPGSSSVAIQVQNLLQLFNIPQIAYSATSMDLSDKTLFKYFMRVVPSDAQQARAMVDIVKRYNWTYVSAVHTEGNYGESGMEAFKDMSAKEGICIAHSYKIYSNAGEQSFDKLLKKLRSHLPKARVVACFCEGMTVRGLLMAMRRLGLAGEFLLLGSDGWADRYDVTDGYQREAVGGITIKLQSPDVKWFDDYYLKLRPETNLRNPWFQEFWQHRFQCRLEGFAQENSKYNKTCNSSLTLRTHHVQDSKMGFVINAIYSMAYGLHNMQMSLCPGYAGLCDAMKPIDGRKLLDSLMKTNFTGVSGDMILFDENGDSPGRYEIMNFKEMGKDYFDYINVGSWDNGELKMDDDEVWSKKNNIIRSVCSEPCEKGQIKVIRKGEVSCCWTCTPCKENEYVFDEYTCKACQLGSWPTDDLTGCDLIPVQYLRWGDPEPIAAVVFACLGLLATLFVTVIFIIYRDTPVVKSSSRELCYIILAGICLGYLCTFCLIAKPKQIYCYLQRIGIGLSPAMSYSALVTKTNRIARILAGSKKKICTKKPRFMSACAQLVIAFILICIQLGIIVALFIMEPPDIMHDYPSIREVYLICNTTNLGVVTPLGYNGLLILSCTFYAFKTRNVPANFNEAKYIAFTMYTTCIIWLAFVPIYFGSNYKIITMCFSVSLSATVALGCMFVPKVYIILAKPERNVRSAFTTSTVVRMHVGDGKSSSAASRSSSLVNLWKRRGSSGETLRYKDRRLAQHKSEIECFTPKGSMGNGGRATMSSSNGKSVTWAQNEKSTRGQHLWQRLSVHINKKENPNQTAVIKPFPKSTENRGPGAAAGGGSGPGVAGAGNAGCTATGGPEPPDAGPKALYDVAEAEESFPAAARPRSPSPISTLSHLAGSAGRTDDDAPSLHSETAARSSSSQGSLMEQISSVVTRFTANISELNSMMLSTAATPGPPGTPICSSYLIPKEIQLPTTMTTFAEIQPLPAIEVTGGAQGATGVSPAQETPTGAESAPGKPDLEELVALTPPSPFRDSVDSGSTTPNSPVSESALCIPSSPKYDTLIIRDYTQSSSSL

Test [10] concerns the target rat Neurokinin-1 Receptor (NK1), Tacr1 (gene 24807) (UniProt P14600). In words: NVS_GPCR_rNK1: NovaScreen (NVS) G Protein-Coupled Receptor Assay for rat Neurokinin-1 Receptor (NK1) (AID 2283309). Put shortly: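 Competitive radioligand binding to NK1 in rat submaxillary membranes, 1 h incubation, filtration and scintillation read-out. Compounds first screened at 25 uM in duplicate, then concentration-response for actives; signal loss relative to DMSO.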

Chain of rat Opioid Receptor, Non-selective Sodium (Na+) Binding, Oprm1 (gene 25601) (P33535 whole entry, looked up): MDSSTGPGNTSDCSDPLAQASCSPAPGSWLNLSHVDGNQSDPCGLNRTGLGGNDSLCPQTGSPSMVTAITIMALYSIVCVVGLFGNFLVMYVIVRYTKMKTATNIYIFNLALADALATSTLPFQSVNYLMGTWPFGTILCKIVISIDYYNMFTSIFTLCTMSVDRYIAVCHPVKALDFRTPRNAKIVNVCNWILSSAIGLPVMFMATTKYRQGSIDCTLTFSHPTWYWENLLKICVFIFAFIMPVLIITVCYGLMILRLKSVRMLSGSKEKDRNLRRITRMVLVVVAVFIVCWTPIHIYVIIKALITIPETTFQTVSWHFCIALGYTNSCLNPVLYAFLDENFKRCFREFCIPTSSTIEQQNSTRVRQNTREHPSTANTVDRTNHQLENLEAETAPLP
Chain of rat Vasopressin 1 Receptor (V1), Avpr1a (gene 25107) (P30560 whole entry, looked up): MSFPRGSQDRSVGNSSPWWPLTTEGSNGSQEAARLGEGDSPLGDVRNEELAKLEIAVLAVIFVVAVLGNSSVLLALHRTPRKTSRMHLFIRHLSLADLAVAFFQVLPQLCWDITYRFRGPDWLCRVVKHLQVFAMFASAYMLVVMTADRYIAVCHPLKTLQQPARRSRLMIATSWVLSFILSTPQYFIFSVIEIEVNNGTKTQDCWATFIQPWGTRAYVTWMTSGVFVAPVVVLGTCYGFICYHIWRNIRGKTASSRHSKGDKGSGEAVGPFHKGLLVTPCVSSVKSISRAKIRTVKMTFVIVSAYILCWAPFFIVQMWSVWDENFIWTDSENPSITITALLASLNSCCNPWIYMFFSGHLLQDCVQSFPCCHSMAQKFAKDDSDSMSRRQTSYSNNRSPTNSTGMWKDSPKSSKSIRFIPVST
Chain of rat Adrenergic Receptor, Beta (Adrb), Non-selective Binding, Adrb1 (gene 24925) (P18090 whole entry, looked up): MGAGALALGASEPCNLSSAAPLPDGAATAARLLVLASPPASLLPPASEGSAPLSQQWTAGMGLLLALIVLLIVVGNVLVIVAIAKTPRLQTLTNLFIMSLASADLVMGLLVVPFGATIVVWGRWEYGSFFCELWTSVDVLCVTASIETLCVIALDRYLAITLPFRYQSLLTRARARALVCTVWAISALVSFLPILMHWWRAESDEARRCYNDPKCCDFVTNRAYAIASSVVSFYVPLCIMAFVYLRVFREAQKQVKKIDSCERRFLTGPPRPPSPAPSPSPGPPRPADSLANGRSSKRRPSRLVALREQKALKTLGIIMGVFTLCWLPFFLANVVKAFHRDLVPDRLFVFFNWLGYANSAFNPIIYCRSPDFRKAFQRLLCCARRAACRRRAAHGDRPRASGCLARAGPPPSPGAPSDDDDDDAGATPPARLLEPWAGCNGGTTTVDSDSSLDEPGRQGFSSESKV
Chain of rat Histamine Receptor (H3), Hrh3 (gene 85268) (Q9QYN8 whole entry, looked up): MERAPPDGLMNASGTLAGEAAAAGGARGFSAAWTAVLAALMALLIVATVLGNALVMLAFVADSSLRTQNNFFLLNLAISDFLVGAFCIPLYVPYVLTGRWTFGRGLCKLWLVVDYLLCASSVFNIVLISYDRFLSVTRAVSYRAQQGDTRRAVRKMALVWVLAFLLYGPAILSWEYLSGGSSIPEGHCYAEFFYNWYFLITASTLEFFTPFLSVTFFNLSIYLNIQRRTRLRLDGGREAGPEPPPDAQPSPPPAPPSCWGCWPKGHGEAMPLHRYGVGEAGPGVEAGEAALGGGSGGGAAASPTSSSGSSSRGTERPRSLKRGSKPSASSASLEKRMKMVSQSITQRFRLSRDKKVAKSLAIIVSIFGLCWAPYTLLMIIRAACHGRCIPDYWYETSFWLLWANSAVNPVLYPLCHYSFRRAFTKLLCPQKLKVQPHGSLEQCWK
Chain of rat Adrenergic, Alpha 1A Receptor (Adra1A), Adra1a (gene 29412) (P43140 whole entry, looked up): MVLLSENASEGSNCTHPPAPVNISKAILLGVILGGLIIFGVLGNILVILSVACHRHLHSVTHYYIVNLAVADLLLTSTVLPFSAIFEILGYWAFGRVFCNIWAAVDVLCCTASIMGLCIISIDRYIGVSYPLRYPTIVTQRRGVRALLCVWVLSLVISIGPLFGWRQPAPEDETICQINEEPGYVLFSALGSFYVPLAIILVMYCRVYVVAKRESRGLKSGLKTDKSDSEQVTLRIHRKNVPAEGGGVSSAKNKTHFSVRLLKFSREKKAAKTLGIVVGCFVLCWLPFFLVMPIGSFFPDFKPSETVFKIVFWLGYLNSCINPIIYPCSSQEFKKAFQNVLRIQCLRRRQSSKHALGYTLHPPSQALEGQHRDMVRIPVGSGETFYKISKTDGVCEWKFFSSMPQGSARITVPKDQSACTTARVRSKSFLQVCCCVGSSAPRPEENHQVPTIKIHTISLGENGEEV
Chain of rat Neurokinin-1 Receptor (NK1), Tacr1 (gene 24807) (P14600 whole entry, looked up): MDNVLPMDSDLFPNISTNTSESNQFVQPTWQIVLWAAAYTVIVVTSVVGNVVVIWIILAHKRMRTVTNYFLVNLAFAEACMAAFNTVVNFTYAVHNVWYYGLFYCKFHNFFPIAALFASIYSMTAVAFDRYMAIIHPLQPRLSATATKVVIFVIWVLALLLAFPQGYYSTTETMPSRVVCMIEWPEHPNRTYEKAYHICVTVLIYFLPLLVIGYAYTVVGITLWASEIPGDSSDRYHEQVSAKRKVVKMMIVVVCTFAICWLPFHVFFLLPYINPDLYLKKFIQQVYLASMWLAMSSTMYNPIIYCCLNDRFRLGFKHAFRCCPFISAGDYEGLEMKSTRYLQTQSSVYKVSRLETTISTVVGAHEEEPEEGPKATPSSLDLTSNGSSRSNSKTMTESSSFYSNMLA
Chain of Adra2b (gene 24174) (P19328 whole entry, looked up): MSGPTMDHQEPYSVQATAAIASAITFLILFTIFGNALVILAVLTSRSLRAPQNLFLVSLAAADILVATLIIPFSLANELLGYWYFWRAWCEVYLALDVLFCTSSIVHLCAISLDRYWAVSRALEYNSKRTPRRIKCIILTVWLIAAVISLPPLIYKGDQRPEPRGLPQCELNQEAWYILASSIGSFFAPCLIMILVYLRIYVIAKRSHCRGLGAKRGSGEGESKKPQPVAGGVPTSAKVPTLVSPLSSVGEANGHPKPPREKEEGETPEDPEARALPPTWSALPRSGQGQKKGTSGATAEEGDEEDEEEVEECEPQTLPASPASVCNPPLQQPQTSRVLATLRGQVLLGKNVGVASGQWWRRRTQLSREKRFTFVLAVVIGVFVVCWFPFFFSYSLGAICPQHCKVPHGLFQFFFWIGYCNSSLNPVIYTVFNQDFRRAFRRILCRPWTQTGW

In the case of `C=C1CC[C@H]2O[C@]2(C)CC[C@@H]2[C@@H]1CC2(C)C`, in test [1], the half-maximal activity concentration (AC50) (as a rule, the concentration giving half of the maximal activity seen) is 15.6 µM (active).
Regarding `C#C[C@]1(O)CC[C@H]2[C@@H]3CCc4cc(O)ccc4[C@H]3CC[C@@]21C`, the compound was called inactive in test [2]. The concentration at half-maximal activity (AC50) in test [3] is 25 µM (active).
Turning to `Cc1cc(O)c(C)c(C)c1O`, the call in test [1] was inactive.
`CC/C(=C(\c1ccccc1)c1ccc(OCCN(C)C)cc1)c1ccccc1`: the AC50 in test [4] was 5.74 µM (active). In addition, the compound was classed as inactive in [2], in test [1] and in test [3].
For the compound `O=C(c1ccc(OCCN2CCCCC2)cc1)c1c(-c2ccc(O)cc2)sc2cc(O)ccc12`, the AC50 is 5.36 µM (active) in test [5]; 5.62 µM (active) in [6]; 25 µM (active) in [7]; 10.7 µM (active) in test [8]; 18.2 µM (active) in test [10]; 1.96 µM (active) in test [2]. Moreover, the compound was called inactive in [9] and in [1].
